Measurements reported in PubChem BioAssay AID1159580 (chemical genetic matrix, 2015).
Screen size: about 5,500 compounds; about 2,000 (36%) were called active. Roughly 18% stayed inconclusive and do not appear here. Cut-off read from the data, not from the text of the source: active = normalized growth mostly below about 0.91 (no sharp cut-off); inconclusive = no clear call, values can overlap the other calls; inactive = mostly above about 0.92. This is one part of the list.

Assay: chemical genetic growth profiling, strain panel (AID 1159580);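 note: tested at 20 µM; growth read once vehicle control cultures reached saturation at 30 °C; 1 = growth at the plate median or of vehicle wells; lower values mean less growth of the strain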
Details: growth OD

Measured: normalized growth

CCNc1nc(Cl)nc(NC(C)C)n1
inactive: S. cerevisiae deletion strains, locus YJR075W, strain HOC1, stronger effect = lower value 1.02 | S. cerevisiae deletion strains, locus YKL009W, strain mrt4, stronger effect = lower value 1.03 | S. cerevisiae deletion strains, locus YKL068W, stronger effect = lower value 1.02 | S. cerevisiae deletion strains, locus YKL085W, strain MDH1 (second series), stronger effect = lower value 1.02 | S. cerevisiae deletion strains, locus YKL085W, strain MDH1, stronger effect = lower value 1.02 | S. cerevisiae deletion strains, locus YKL160W, strain elf1, stronger effect = lower value 1 | S. cerevisiae deletion strains, locus YKL190W, strain CNB1, stronger effect = lower value 1.03 | S. cerevisiae deletion strains, locus YKR001C, strain vps1, stronger effect = lower value 1.03 | S. cerevisiae deletion strains, locus YKR026C, strain gcn3, stronger effect = lower value 0.991 | S. cerevisiae deletion strains, locus YKR091W, strain srl3, stronger effect = lower value 1.01 | S. cerevisiae deletion strains, locus YLL001W, strain dnm1, stronger effect = lower value 0.998 | S. cerevisiae deletion strains, locus YLL026W, stronger effect = lower value 1 | S. cerevisiae deletion strains, locus YLL041C, strain sdh2, stronger effect = lower value 1 | S. cerevisiae deletion strains, locus YLR027C, strain aat2, stronger effect = lower value 0.996 | S. cerevisiae deletion strains, locus YLR039C, strain RIC1, stronger effect = lower value 1.02 | S. cerevisiae deletion strains, locus YLR058C, strain SHM2, stronger effect = lower value 1.02 | S. cerevisiae deletion strains, locus YLR102C, strain apc9, stronger effect = lower value 1.02 | S. cerevisiae deletion strains, locus YLR113W, strain HOG1, stronger effect = lower value 0.993 | S. cerevisiae deletion strains, locus YLR221C, strain rsa3, stronger effect = lower value 1.01 | S. cerevisiae deletion strains, locus YLR258W, strain gsy2, stronger effect = lower value 1.01 | S. cerevisiae deletion strains, locus YLR262C, strain YPT6 (second series), stronger effect = lower value 1.01 | S. cerevisiae deletion strains, locus YLR262C, strain YPT6, stronger effect = lower value 1.04 | S. cerevisiae deletion strains, locus YLR268W, strain sec22, stronger effect = lower value 1.01 | S. cerevisiae deletion strains, locus YLR320W, strain mms22, stronger effect = lower value 1.01 | S. cerevisiae deletion strains, locus YLR330W, strain CHS5, stronger effect = lower value 1.02 | S. cerevisiae deletion strains, locus YLR342W, strain FKS1 (second series), stronger effect = lower value 1.01 | S. cerevisiae deletion strains, locus YLR342W, strain FKS1, stronger effect = lower value 1 | S. cerevisiae deletion strains, locus YLR357W, strain rsc2, stronger effect = lower value 0.991 | S. cerevisiae deletion strains, locus YLR370C, strain arc18, stronger effect = lower value 0.984 | S. cerevisiae deletion strains, locus YLR371W, strain rom2, stronger effect = lower value 1.02 | S. cerevisiae deletion strains, locus YLR384C, strain iki3, stronger effect = lower value 1.01 | S. cerevisiae deletion strains, locus YLR418C, strain cdc73, stronger effect = lower value 1.04 | S. cerevisiae deletion strains, locus YML016C, strain PPZ1, stronger effect = lower value 1.01 | S. cerevisiae deletion strains, locus YML032C, strain rad52, stronger effect = lower value 1.03 | S. cerevisiae deletion strains, locus YML120C, strain ndi1, stronger effect = lower value 1.02 | S. cerevisiae deletion strains, locus YML124C, strain tub3, stronger effect = lower value 1.02 | S. cerevisiae deletion strains, locus YMR058W, strain fet3, stronger effect = lower value 1.01 | S. cerevisiae deletion strains, locus YMR078C, strain ctf18, stronger effect = lower value 1.01 | S. cerevisiae deletion strains, locus YMR125W, strain sto1, stronger effect = lower value 0.977 | S. cerevisiae deletion strains, locus YMR129W, stronger effect = lower value 1 | S. cerevisiae deletion strains, locus YMR205C, strain PFK2, stronger effect = lower value 1.01 | S. cerevisiae deletion strains, locus YMR223W, strain ubp8, stronger effect = lower value 1.02 | S. cerevisiae deletion strains, locus YMR231W, strain pep5, stronger effect = lower value 0.996 | S. cerevisiae deletion strains, locus YMR263W, strain SAP30, stronger effect = lower value 1.03 | S. cerevisiae deletion strains, locus YMR307W, strain GAS1, stronger effect = lower value 1.09 | S. cerevisiae deletion strains, locus YNL067W, strain RPL9B, stronger effect = lower value 1.02 | S. cerevisiae deletion strains, locus YNL071W, strain lat1, stronger effect = lower value 1.01 | S. cerevisiae deletion strains, locus YNL128W, strain TEP1, stronger effect = lower value 1.02 | S. cerevisiae deletion strains, locus YNL153C, strain GIM3, stronger effect = lower value 1.01 | S. cerevisiae deletion strains, locus YNL183C, strain NPR1, stronger effect = lower value 0.97 | S. cerevisiae deletion strains, locus YNL209W, strain ssb2, stronger effect = lower value 1.01 | S. cerevisiae deletion strains, locus YNL233W, strain BNI4, stronger effect = lower value 0.98 | S. cerevisiae deletion strains, locus YNL248C, strain rpa49, stronger effect = lower value 0.994 | S. cerevisiae deletion strains, locus YNL250W, strain rad50, stronger effect = lower value 1.01 | S. cerevisiae deletion strains, locus YNL271C, strain bni1, stronger effect = lower value 1.02 | S. cerevisiae deletion strains, locus YNL298W, strain CLA4, stronger effect = lower value 1.02 | S. cerevisiae deletion strains, locus YNL307C, strain MCK1, stronger effect = lower value 1.02 | S. cerevisiae deletion strains, locus YNL322C, strain KRE1 (second series), stronger effect = lower value 1 | S. cerevisiae deletion strains, locus YNL322C, strain KRE1, stronger effect = lower value 1.02 | S. cerevisiae deletion strains, locus YNR049C, strain mso1, stronger effect = lower value 1 | S. cerevisiae deletion strains, locus YNR052C, strain pop2, stronger effect = lower value 1.04 | S. cerevisiae deletion strains, locus YOL006C, strain TOP1, stronger effect = lower value 1.04 | S. cerevisiae deletion strains, locus YOL012C, strain htz1 1.05 | S. cerevisiae deletion strains, locus YOL147C, strain pex11, stronger effect = lower value 1.01 | S. cerevisiae deletion strains, locus YOR001W, strain rrp6, stronger effect = lower value 0.998 | S. cerevisiae deletion strains, locus YOR061W, strain CKA2, stronger effect = lower value 1.02 | S. cerevisiae deletion strains, locus YOR069W, strain VPS5, stronger effect = lower value 1.01 | S. cerevisiae deletion strains, locus YOR070C, strain gyp1, stronger effect = lower value 1.01 | S. cerevisiae deletion strains, locus YOR080W, strain dia2, stronger effect = lower value 0.995 | S. cerevisiae deletion strains, locus YOR083W, strain WHI5, stronger effect = lower value 1 | S. cerevisiae deletion strains, locus YOR106W, strain vam3, stronger effect = lower value 1.04 | S. cerevisiae deletion strains, locus YOR136W, strain idh2, stronger effect = lower value 1.02 | S. cerevisiae deletion strains, locus YOR144C, strain elg1, stronger effect = lower value 1.02 | S. cerevisiae deletion strains, locus YOR184W, strain ser1, stronger effect = lower value 1.03 | S. cerevisiae deletion strains, locus YOR231W, strain MKK1, stronger effect = lower value 0.997 | S. cerevisiae deletion strains, locus YOR265W, strain rbl2, stronger effect = lower value 1 | S. cerevisiae deletion strains, locus YOR270C, strain vph1, stronger effect = lower value 0.975 | S. cerevisiae deletion strains, locus YOR290C, strain snf2, stronger effect = lower value 1.01 | S. cerevisiae deletion strains, locus YOR316C, strain cot1, stronger effect = lower value 1.03 | S. cerevisiae deletion strains, locus YPL051W, strain arl3, stronger effect = lower value 0.98 | S. cerevisiae deletion strains, locus YPL055C, strain LGE1, stronger effect = lower value 1.03 | S. cerevisiae deletion strains, locus YPL078C, strain atp4, stronger effect = lower value 0.977 | S. cerevisiae deletion strains, locus YPL106C, strain sse1, stronger effect = lower value 1.03 | S. cerevisiae deletion strains, locus YPL240C, strain hsp82, stronger effect = lower value 1.01 | S. cerevisiae deletion strains, locus YPL241C, strain CIN2, stronger effect = lower value 1.03 | S. cerevisiae deletion strains, locus YPL256C, strain CLN2, stronger effect = lower value 0.996 | S. cerevisiae deletion strains, locus YPR119W, strain clb2, stronger effect = lower value 1.01 | S. cerevisiae deletion strains, locus YPR141C, strain kar3, stronger effect = lower value 1.03 | S. cerevisiae deletion strains, locus YPR163C, strain tif3, stronger effect = lower value 1.03 | S. cerevisiae deletion strains, locus YPR167C, strain met16, stronger effect = lower value 1.02 | S. cerevisiae deletion strains, strain wtn01, stronger effect = lower value 1.02 | S. cerevisiae strains, strain wild type, stronger effect = lower value 1.02
